According to PubChem BioAssay (NCATS):
“And” between values parts separate entries of the source, which are not always exact repeats. Equal entries are not always repeated. Records with an inconclusive call do not appear. The source made the active and inactive calls. Calls come from the whole dose curve; as a rule, active = well fitted cell-killing curve with a large enough effect; inconclusive = small, poorly fitted or top-dose-only effect; inactive = no such curve, though single readings can be large or run the other way. Non-standard residues stand in square brackets, D forms with d. Residues, ends and D or L forms follow the SMILES beside them. *: point of attachment. Sta = CC(C)C[C@H](N)[C@@H](O)CC(=O)O; Isovaleryl = CC(C)CC(=O)*

Assay: qHTS of pediatric cancer cell lines to identify multiple opportunities for drug repurposing: Confirmatory screen for DAOY cells (AID 1347114); note: nearly all actives have a fitted effect of over 65% in size
Conditions: DAOY medulloblastoma cells viability, cytotoxicity qHTS; series mostly up to 45.9 µM; activity change, negative = cytotoxic: at the top concentration
Description: Drug repurposing or repositioning has been offered as a strategy for drug development in oncology programs. This approach has special potential for childhood cancers and other rare or orphan diseases, where the expected return on new drug development has been a disincentive to pharmaceuticals.
In this project we exploit the poly-pharmacology of drugs to discover new indications via phenotypic screening of a panel of 19 well-characterized cell lines derived from solid tumors seen in children and adolescents. The goal is to identify approved drugs with previously unrecognized anticancer properties that has the potential to reveal new mechanisms and biological processes involved in carcinogenesis or drug resistance. We employed a titration-based paradigm (quantitative high-throughput screening or qHTS), where all compounds were tested at multiple concentrations for their effect on cell viability. Concentration-response curves (CRCs) were derived directly from the primary screen, and both potency and efficacy values were used to identify compounds with robust bioactivity profiles. We screened the NIH Chemical Genomics Center (NCGC) Pharmaceutical Collection (NPC) and Mechanism Interrogation Plate (MIPE) small molecule collections of approved and investigational compounds against these cell lines; and measured metabolically active cells after 48 hours of compound treatment as a proxy for cell viability.
Assay Submitter: Nathalia J. Martinez, National Center for Advancing Translational Sciences, National Institutes of Health, Rockville, MD, USA; email: natalia.martinez@nih.gov
[1] Shen, M et al. Quantitative high-throughput phenotypic screening of pediatric cancer cell lines identifies multiple opportunities for drug repurposing. Oncotarget 2017 Dec 19;9(4):4758-4772. PMID 29435139.
The cells were obtained from University of North Carolina (UNC), Pediatric Preclinical Testing Program (PPT), and Coriell Institute (CI).
qHTS cell viability assay:
Cells were assayed in growth media at a density of 500-1,000 cells/well. Five microliters of cells were dispensed into 1,536-well, white, solid-bottom, TC-treated plates (Greiner Bio One) using a multidrop dispenser and incubated at 37 degrees C, 5% CO2, under a humidified atmosphere for 5 hours. Twenty-three nanoliters of compounds and controls (neutral control DMSO or positive control bortezomib at final concentration of 2.3 µM) were subsequently transferred by Kalypsys pintool. For primary screens, the MIPE collection was tested at 11-point dilutions (final concentrations range from 0.78 nM to 46 µM) and the NPC collection at 8-point dilutions (final concentrations range from 0.59 nM to 46 µM). Compounds tested in follow-up screens were assayed at 11-point dilutions. Cells were incubated for 48 hours, followed by addition of 3 uL of CellTiter-Glo (Promega). After a 15 min incubation at room temperature, samples were analyzed for luminescence intensity using a ViewLux High-throughput CCD imager equipped with clear filters.
% is set by controls: 0 for no effect and ±100 for the full control effect; potency is the fitted concentration of half-maximal effect.

| SMILES | Potency | activity change, negative = cytotoxic |
| --- | --- | --- |
| Cc1nc(Nc2ncc(C(=O)Nc3c(C)cccc3Cl)s2)cc(N2CCN(CCO)CC2)n1 | 16.5 µM (active) | – |
| CC(C)CC(=O)N[C@H](C(=O)N[C@H](C(=O)N[C@@H](CC(C)C)[C@@H](O)CC(=O)N[C@@H](C)C(=O)N[C@@H](CC(C)C)[C@@H](O)CC(=O)O)C(C)C)C(C)C (Isovaleryl-VV[Sta]A[Sta]-OH) | – | -1.56% (inactive) |
| CCCCc1ccc2nc(NC(=O)OC)[nH]c2c1 | 0.185 µM (active) | – |
| CCCOc1ccc2nc(NC(=O)OC)[nH]c2c1 | 0.928 µM (active) | – |
| O=C(NCC1CCCCN1)c1cc(OCC(F)(F)F)ccc1OCC(F)(F)F (stereo not given) | – | 2.93% (inactive) |
| Cc1c(C(=O)NN2CCCCC2)nn(-c2ccc(Cl)cc2Cl)c1-c1ccc(Cl)cc1 | 23.3 µM (active) | – |
| CCN(CC)CCOc1ccc(Nc2ncc3cc(-c4c(Cl)cccc4Cl)c(=O)n(C)c3n2)cc1 | 1.65 µM (active) | – |
| C=C(c1ccc(C(=O)O)cc1)c1cc2c(cc1C)C(C)(C)CCC2(C)C | – | -8.55% (inactive) |
| CC1(C)C(=O)N(CCN2CCC(C(=O)c3ccc(F)cc3)CC2)c2ccccc21 | – | -24.2% (inactive) |
| C[C@]12CCC(=O)C=C1CC[C@@H]1[C@H]2[C@@H](O)C[C@@]2(C)[C@H]1CC[C@]2(O)C(=O)CO | – | 0.195% (inactive) |
| Nc1ncn([C@H]2C[C@H](O)[C@@H](CO)O2)c(=O)n1 | – | 17.6% (inactive) |
| CC[C@]1(O)C[C@H]2CN(CCc3c([nH]c4ccccc34)[C@@](C(=O)OC)(c3cc4c(cc3OC)N(C=O)[C@H]3[C@@](O)(C(=O)OC)[C@H](OC(C)=O)[C@]5(CC)C=CCN6CC[C@]43[C@@H]65)C2)C1 | 82.7 nM (active) and 92.8 nM (active) | – |
| c1cnc2cc3c(cc2n1)C1CNCC3C1 | – | -2.47% (inactive) |
| Nc1nc(Cl)nc2c1ncn2[C@H]1C[C@H](O)[C@@H](CO)O1 | – | -30.9% (inactive) |
| Nc1ccn([C@@H]2O[C@H](CO)[C@@H](O)C2O)c(=O)n1 (stereo not given in full) | – | 24.4% (inactive) |
| O=C1c2c(O)cc(O)cc2OC(c2ccc(O)c(O)c2)C1O (stereo not given) | – | 6.04% (inactive) |
| Cc1ccc(NC(=O)c2ccc(CN3CCN(C)CC3)cc2)cc1Nc1nccc(-c2cccnc2)n1 | 16.5 µM (active) | – |
| CCN(CC)C(=S)SSC(=S)N(CC)CC | 9.27 µM (active) | – |
| CC(C)C[C@H](NC(=O)[C@H](Cc1ccccc1)NC(=O)c1cnccn1)B(O)O | 0.0131 µM (active) | – |
| CCOc1cc(CC(=O)N[C@@H](CC(C)C)c2ccccc2N2CCCCC2)ccc1C(=O)O | – | -19.6% (inactive) |
| CS(=O)(=O)OCCCCOS(C)(=O)=O | – | -9.3% (inactive) |
| Oc1ccc(-c2nc(-c3ccc(F)cc3)c(-c3ccncc3)[nH]2)cc1 | – | -29.4% (inactive) |
| CCN(CCO)CCCC(C)Nc1ccnc2cc(Cl)ccc12 (stereo not given) | – | -13.3% (inactive) |
| CN(C)c1ccc2nc3ccc(=[N+](C)C)cc-3sc2c1 | 4.65 µM (active) | – |
| Clc1ccc(C(Cn2ccnc2)OCc2ccc(Sc3ccccc3)cc2)c(Cl)c1 (stereo not given) | 18.5 µM (active) | – |
